Experimental data from PubChem BioAssay (NCI).
This is part of a sample that, as a whole, favours compounds with a hit. Of some 79,000 tested, about 15% had one in any assay. Unmarked numbers belong to inactive results. Activity calls are given as the source filed them. Rule as the data show it: active = growth inhibition above about 70%; inactive = the rest.

How the values were obtained:
[1] = NCI Yeast Anticancer Drug Screen. Data for the rad52 strain (AID 147);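 also: 0% = growth of vehicle-treated control cultures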; settings: S. cerevisiae rad52 mutant growth inhibition, stronger effect = higher value
Summary of the method: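 Read-out: growth inhibition versus vehicle-treated controls. Cells were a DNA repair-deficient yeast strain treated with compounds.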

[2] = NCI Yeast Anticancer Drug Screen. Data for the wt1 strain (AID 149);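 also: 0% = growth of vehicle-treated wt1 cultures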; settings: S. cerevisiae wt1 strain (SPY 50644) growth inhibition, stronger effect = higher value
Summary of the method: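 wt1 yeast, compound-treated; % growth inhibition vs vehicle control.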

[3] = NCI Yeast Anticancer Drug Screen. Data for the rad50EPP+ strain (AID 151);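 also: 0% = growth of vehicle-treated control cultures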; settings: S. cerevisiae rad50 mutant strain, stronger effect = higher value
Summary of the method: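 Growth inhibition read against vehicle controls in rad50EPP+ yeast, a strain altered in DNA damage repair, after compound exposure.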

[4] = NCI Yeast Anticancer Drug Screen. Data for the mgt1 strain (AID 153); settings: S. cerevisiae mgt1 mutant growth inhibition, stronger effect = higher value
Summary of the method: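 mgt1 yeast grown with test compound; read-out is growth inhibition versus vehicle-treated cultures.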

[5] = NCI Yeast Anticancer Drug Screen. Data for the rad50 strain (AID 155);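 also: 0% = growth of vehicle-only cultures of the same strain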; settings: S. cerevisiae rad50 strain growth inhibition, stronger effect = higher value
Summary of the method: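 Genetically altered yeast (DNA repair pathway); compound treatment; growth inhibition vs vehicle ctrl.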

[6] = NCI Yeast Anticancer Drug Screen. Data for the mec2-1 strain (AID 157); settings: S. cerevisiae mec2-1 strain, stronger effect = higher value
Summary of the method: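 Yeast mec2-1 mutant treated with compound. Readout: growth inhibition vs vehicle controls.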

[7] = NCI Yeast Anticancer Drug Screen. Data for the sgs1 mgt1 strain (AID 161);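 also: 0% = growth of cultures given vehicle only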; settings: S. cerevisiae sgs1 mgt1 strain, stronger effect = higher value
Summary of the method: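 Genetically altered yeast, compound exposure, growth inhibition relative to vehicle.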

[8] = NCI Yeast Anticancer Drug Screen. Data for the CLN2oe strain (AID 163);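 also: 0% = growth of vehicle-only control cultures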; settings: S. cerevisiae CLN2oe strain, stronger effect = higher value
Summary of the method: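 Read-out: yeast growth inhibition, expressed relative to vehicle-only controls. The strain bears an engineered cell-cycle alteration.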

[9] = NCI Yeast Anticancer Drug Screen. Data for the cln2 rad14 strain (AID 165);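 also: 0% = growth equal to vehicle treated cultures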; settings: S. cerevisiae cln2 rad14 strain, stronger effect = higher value
Summary of the method: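 cln2 rad14 yeast strain; compound exposure; growth inhibition read vs vehicle controls.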

[10] = NCI Yeast Anticancer Drug Screen. Data for the bub3 strain (AID 167); settings: S. cerevisiae bub3 mutant strain, stronger effect = higher value
Summary of the method: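 Yeast carrying a defined mutation is treated with each compound, and growth is compared with that of vehicle-exposed cells to give inhibition.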

[11] = NCI Yeast Anticancer Drug Screen. Data for the wt2 strain (AID 169);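 also: 0% = growth of vehicle-treated yeast cultures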; settings: S. cerevisiae wt2 strain growth inhibition, stronger effect = higher value
Summary of the method: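 Read-out: growth inhibition versus vehicle-treated control cultures after compound exposure of the yeast strain.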

[12] = NCI Yeast Anticancer Drug Screen. Data for the mlh1 strain (AID 171);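 also: 0% = growth of vehicle-treated control cultures of the same strain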; settings: S. cerevisiae mlh1 strain growth inhibition, stronger effect = higher value
Summary of the method: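 Read-out: growth inhibition versus vehicle controls. Strain: engineered yeast with a defined DNA repair or cell cycle defect, compound-treated.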

[13] = NCI Yeast Anticancer Drug Screen. Data for the sgs1 strain (AID 173);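 also: 0% = growth of vehicle-only control cultures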; settings: S. cerevisiae sgs1 mutant, stronger effect = higher value
Summary of the method: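 Read-out: yeast growth inhibition relative to vehicle controls, following compound exposure of a strain with a defined DNA repair/cell cycle alteration.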

[14] = NCI Yeast Anticancer Drug Screen. Data for the mlh1 rad18 strain (AID 175); settings: S. cerevisiae mlh1 rad18 strain growth inhibition, stronger effect = higher value
Summary of the method: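 Yeast w/ defined DNA-repair lesions; compound exposure; growth vs vehicle controls → % inhibition.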

[15] = NCI Yeast Anticancer Drug Screen. Data for the rad18 strain (AID 177); settings: S. cerevisiae rad18 mutant growth inhibition, stronger effect = higher value
Summary of the method: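 Readout: growth inhibition vs vehicle controls. Cells: genetically altered yeast strain, DNA repair defect.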

[16] = at 5.0 µM (retest, dose inferred, filed as 0.5)
[17] = at 50.0 µM (retest, dose inferred, filed as 5.0)

`O=C1C(/C=C/c2ccc(Cl)cc2)=NNC2N1N=C1NC(=O)C3(NN12)c1ccccc1-c1ccccc13` (stereo not drawn) gave a growth inhibition ([1]; at 1.2 µM) of -2%, a growth inhibition ([1]; at 3.7 µM) of -2% and a growth inhibition ([1]; at 11.0 µM) of -1%. The growth inhibition ([1]; at 33.0 µM) was -3%, the growth inhibition ([1]; at 100.0 µM) was 10% and the growth inhibition ([2]; at 1.2 µM) was 1%. It also gave a growth inhibition ([2]; at 3.7 µM) of 2%, a growth inhibition ([2]; at 11.0 µM) of 1% and a growth inhibition ([2]; at 33.0 µM) of 2%. It also gave a growth inhibition ([2]; at 100.0 µM) of 6%, a growth inhibition ([3]; at 1.2 µM) of -1% and a growth inhibition ([3]; at 3.7 µM) of -3%. For the same compound, the growth inhibition ([3]; at 11.0 µM) was 1%, the growth inhibition ([3]; at 33.0 µM) was 0% and the growth inhibition ([3]; at 100.0 µM) was 10%. For the same compound, the growth inhibition ([4]; at 1.2 µM) was -2%, the growth inhibition ([4]; at 3.7 µM) was -2% and the growth inhibition ([4]; at 11.0 µM) was -2%. The growth inhibition ([4]; at 33.0 µM) was -13%, the growth inhibition ([4]; at 100.0 µM) was 4% and the growth inhibition ([5]; at 1.2 µM) was -7%. For the same compound, the growth inhibition ([5]; at 3.7 µM) was -15%, the growth inhibition [5, 16] was -10% and the growth inhibition ([5]; at 11.0 µM) was -21%. For the same compound, the growth inhibition ([5]; at 33.0 µM) was -1%, the growth inhibition [5, 17] was 22% and the growth inhibition ([5]; at 50.0 µM) was 83.3% (active). For the same compound, the growth inhibition ([5]; at 100.0 µM) was 12%, the growth inhibition ([6]; at 1.2 µM) was 0% and the growth inhibition ([6]; at 3.7 µM) was 1%. It also gave a growth inhibition [6, 16] of -10%, a growth inhibition ([6]; at 11.0 µM) of 0% and a growth inhibition ([6]; at 33.0 µM) of 5%. The growth inhibition [6, 17] was 25%, the growth inhibition ([6]; at 50.0 µM) was 76.2% (active) and the growth inhibition ([6]; at 100.0 µM) was 9%. The growth inhibition [7, 16] was -4%, the growth inhibition [7, 17] was 22% and the growth inhibition ([7]; at 50.0 µM) was 73.5% (active). For the same compound, the growth inhibition ([8]; at 1.2 µM) was -3%, the growth inhibition ([8]; at 3.7 µM) was -3% and the growth inhibition ([8]; at 11.0 µM) was 1%. For the same compound, the growth inhibition ([8]; at 33.0 µM) was 9%, the growth inhibition ([8]; at 100.0 µM) was 14% and the growth inhibition [9, 16] was 18%. It also gave a growth inhibition [9, 17] of 32%, a growth inhibition ([9]; at 50.0 µM) of 62.9% and a growth inhibition ([10]; at 1.2 µM) of -2%. For the same compound, the growth inhibition ([10]; at 3.7 µM) was 1%, the growth inhibition [10, 16] was -19% and the growth inhibition ([10]; at 11.0 µM) was 0%. The growth inhibition ([10]; at 33.0 µM) was -2%, the growth inhibition [10, 17] was -12% and the growth inhibition ([10]; at 50.0 µM) was 87.2% (active). The growth inhibition ([10]; at 100.0 µM) was 1%, the growth inhibition ([11]; at 1.2 µM) was -2% and the growth inhibition ([11]; at 3.7 µM) was -2%. For the same compound, the growth inhibition ([11]; at 11.0 µM) was -2%, the growth inhibition ([11]; at 33.0 µM) was 1% and the growth inhibition ([11]; at 100.0 µM) was 4%. The growth inhibition ([12]; at 1.2 µM) was 0%, the growth inhibition ([12]; at 3.7 µM) was 0% and the growth inhibition ([12]; at 11.0 µM) was 1%. It also gave a growth inhibition ([12]; at 33.0 µM) of 2%, a growth inhibition ([12]; at 100.0 µM) of 4% and a growth inhibition ([13]; at 1.2 µM) of -1%. It also gave a growth inhibition ([13]; at 3.7 µM) of 0%, a growth inhibition ([13]; at 11.0 µM) of -1% and a growth inhibition ([13]; at 33.0 µM) of 1%. For the same compound, the growth inhibition ([13]; at 100.0 µM) was 3%, the growth inhibition [14, 16] was -34% and the growth inhibition [14, 17] was 62%. For the same compound, the growth inhibition ([14]; at 50.0 µM) was 87.7% (active), the growth inhibition ([15]; at 1.2 µM) was -3% and the growth inhibition ([15]; at 3.7 µM) was -1%. For the same compound, the growth inhibition ([15]; at 11.0 µM) was -1%, the growth inhibition ([15]; at 33.0 µM) was 0% and the growth inhibition ([15]; at 100.0 µM) was 17%.
